Screens from PubChem BioAssay.
IkB signaling – IkB Signaling; ABC-DLBCL IkBa-CBG/CBR dual luciferase ratio, 4 h; response scale: scaled: untreated 0%, proteasome inhibitor 100%; Potency, µM (top dose mostly 57.1 µM); actives 0.04% (n = 110,000); AID 445, 2006; active means well fitted curve in the direction sought with a large enough effect in the signal ratio, not every such curve was filed as active; inconclusive means small, poorly fitted or top-dose-only effect, or a change in a side signal; the % refers to the signal ratio;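 further: the direction sought is a rising ratio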
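Luminescence ratio of IκBα-fused green versus native red beetle luciferase in OCI-Ly3 cells, 4 h post-doxycycline with compound; red signal alone, scaled from basal (0%) to zero light (-100%), flagged nonspecific or cytotoxic effects.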
Peg3 imprint – qHTS Assay for Compounds that Induce Erasure of Genomic Imprints; actives 0.02% (n = 110,000); Potency, µM (top dose mostly 60.7 µM), usual class: activators; mouse ES Peg3-LacZ reporter, beta-gal luminescence, 40 h
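Each well holds 300 Peg3LacZ-Neo (maternal) female ES cells incubated 40 h at 37C, 5% CO2. LacZ is measured by BetaGlo luminescence, with AC50 and maximum efficacy derived from dose-response curves.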
FLuc inh – qHTS Assay for Inhibitors of Firefly Luciferase. Potency, µM (series often up to 57.1 µM), most hits filed as inhibitors. AID 411, 2009. actives 2.2% (n = 72,000). Luciferin 4-monooxygenase (Photinus pyralis), P08659. purified firefly luciferase, luminescence, 8 min; further: nearly all actives have a fitted effect of over 40% in size
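Luminescence read-out after 8 min at room temperature; enzyme reaction used luciferin plus 10 uM ATP (linear range) in imidazole buffer pH 7.2 with KCl, MgCl2, Tween 20 and BSA. Each sample was run as a titration.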
p53ts 39C tox – qHTS Screen for Compounds that Selectively Target Cancer Cells with p53 Mutations: Cytotoxicity of p53ts Cells at the Nonpermissive Temperature | Potency, µM (series often up to 46.1 µM), actives largely listed as cytotoxic | actives 1.5% (n = 130,000) | H1299-p53A138V viability at 39C, ATP luminescence, 24 h; further: nearly all actives have a fitted effect of over 55% in size
p53ts 32C kill – qHTS Screen for Compounds that Selectively Target Cancer Cells with p53 Mutations: Cytotoxicity of p53ts Cells at the Permissive Temperature. H1299-p53A138V at 32C, ATP luminescence viability, 24 h. Potency, µM (series often up to 46.1 µM), usual class: cytotoxic. actives 0.93% (n = 130,000); further: nearly all actives have a fitted effect of over 55% in size
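ATP-content luminescence (ATPlite) read-out after 24 h compound exposure at 32C in H1299-p53A138V cells (600/well). Tested up to 46 uM. Normalized to DMSO (0%) and 100 uM tamoxifen (100% killing); Hill-fit AC50.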
IMPase cell inh – qHTS Assay for Identifying the Cell-Membrane Permeable IMPase Inhibitors. 120,000 tested, under 10 active. CHO-M1 cells, IP1 accumulation, HTRF TR-FRET ratio. Inositol monophosphatase 1 (Rattus norvegicus), P97697. AID 901, 2007. inhibition (IP1 accumulation), % at 46.1 µM; active means well fitted curve in the direction sought with a large enough effect in the signal ratio, not every such curve was filed as active; inconclusive means small, poorly fitted or top-dose-only effect, or a change in a side signal; inactive means no such curve, though single readings can be large or run the other way; the % refers to the signal ratio;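 further: cells stimulated with carbachol in lithium chloride buffer; higher means more IMPase inhibition seen as more IP1 and lower FRET ratio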
Target sequence (P97697 whole entry, looked up): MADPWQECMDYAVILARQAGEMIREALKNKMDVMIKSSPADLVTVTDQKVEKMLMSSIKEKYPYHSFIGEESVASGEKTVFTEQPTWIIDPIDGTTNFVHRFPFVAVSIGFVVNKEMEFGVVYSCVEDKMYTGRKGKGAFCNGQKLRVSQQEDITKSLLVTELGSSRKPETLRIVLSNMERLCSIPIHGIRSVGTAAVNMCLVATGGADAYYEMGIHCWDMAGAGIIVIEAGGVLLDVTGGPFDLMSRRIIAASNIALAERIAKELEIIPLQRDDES
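Seeded CHO-M1 cells were dosed with compound at up to 46 uM, stimulated with carbachol for 30 min, then lysed in IP-One detection reagents. Higher IP1 lowers the TR-FRET signal.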
Hits are given with their value; i = inactive; ? = inconclusive; nt = no result given; [ ] = another dose, or the depositor's remark. This excerpt belongs to a sample that is enriched for hits. Unless noted, the call rests on the fitted dose curve; in most records, active means well fitted curve in the direction sought with a large enough effect; inconclusive means small, poorly fitted or top-dose-only effect, or another doubt; inactive means no such curve, though single readings can be large; an effect the other way counts as inactive or inconclusive.

SMILES	IkB signaling	Peg3 imprint	FLuc inh	p53ts 39C tox	p53ts 32C kill	IMPase cell inh
CCN(CC)S(=O)(=O)c1cc(C(=O)Nc2ccccc2C(=O)O)ccc1OC	i	i	20µM	?	13µM	i
Nc1nc(Cl)nc2c1ncn2[C@@H]1O[C@@H](CO)[C@@H](O)[C@H]1O	?	nt	i	13µM	16µM	i
COc1ccccc1CNc1cc(-c2ccccc2C)ncn1	i[11.4 µM]	i	i[2.29 µM]	i	?	nt
Cc1ccn2cc(-c3ccc(C)c(NS(=O)(=O)c4ccc(Cl)cc4)c3)nc2c1	?	i[10.9 µM]	nt	i	i	nt
CCc1ccc(NC(=O)CSc2nc(C)c(C(=O)Nc3ccccc3)c(-c3ccc(OC)c(OC)c3)c2C#N)cc1	i	i[10.9 µM]	nt	i	i	i
CCOc1ccccc1NC(=O)c1nn(C)c2c1CSc1ccccc1-2	i	i[10.9 µM]	nt	16µM	i	nt
O=C(Cn1c(=O)n(Cc2ccccc2)c(=O)c2sc3ccccc3c21)Nc1ccccc1	i	i[10.9 µM]	nt	13µM	?	nt
COc1cc(CSc2ncc(CO)n2Cc2ccc(C)cc2)cc(OC)c1	i	i[10.9 µM]	nt	i	i	nt
COc1ccc(NS(=O)(=O)c2ccc3[nH]c4c(c3c2)CCCCCC4)cc1	?	i[10.9 µM]	nt	?	i	nt
Cc1ccc(NC(=O)Nc2ccc3nc(N4CCN(C)CC4)cc(C)c3c2)cc1C	?	i[10.9 µM]	nt	13µM	?	nt
Cc1nnc(SCCn2c(N3CCCC(C)C3)nc3c2c(=O)n(C)c(=O)n3C)s1 (stereo unspecified)	i	i	i	6.3µM	5µM	i
O=C(c1ccco1)N1CCC[C@@]2(CCN(c3ccccn3)C2)C1	i[11.4 µM]	nt	i[11.4 µM]	i	i	nt
O=C(c1cccs1)N(C(=O)c1cccs1)c1ccc(Br)cn1	nt	nt	nt	nt	nt	i
Cn1nnc(-c2ccc(OCc3ccccc3F)cc2)n1	i	i	25µM	i	i	i
COc1ccc2c(c1)sc(N)[n+]2Cc1cc(C)cc2cccnc12	nt	nt	nt	11µM	i	i
O=C(c1cccs1)c1ccc(-c2cccs2)s1	?	i	5.01µM	10µM	7.94µM	i
O=C(O)CCc1nc(-c2ccccc2-n2cccc2)no1	i[11.4 µM]	i[10.9 µM]	i[11.4 µM]	i[9.22 µM]	i[9.22 µM]	nt
COC(=O)c1cccc(NC(=O)c2nsc3ccccc23)c1	i	i[10.9 µM]	nt	6.31µM	2.51µM	nt
CN(C)c1ccc(N=Nc2ccccc2C(=O)OCC(=O)N(C)c2ccccc2)cc1	nt	nt	nt	?	10µM	i
COc1ccc(-c2cc(C(F)(F)F)nc(S(=O)(=O)CCCC(=O)Nc3ccccc3C(F)(F)F)n2)cc1OC	?	i[10.9 µM]	nt	5µM	?	nt
O=C(c1[nH]o[n+](=O)c1C(=O)c1csc2ccccc12)c1csc2ccccc12	i[11.4 µM]	nt	i[11.4 µM]	?	i[9.22 µM]	nt
C=CCNc1nc2c(c(=O)[nH]c(=O)n2C)n1Cc1cccc(C)c1	i	i	i	7.94µM	6.31µM	i
Cn1ccnc1SCc1ccc([N+](=O)[O-])cc1	nt	nt	nt	nt	nt	i
CC1(C)COCN1S(=O)(=O)c1ccc(C(=O)Nc2nnc(-c3ccc(Cl)s3)o2)cc1	i	i	i	7.9µM	?	?
CC(=O)NCCNc1ncnc2ccc(-c3c(C)noc3C)cc12	i[11.4 µM]	i	i[2.29 µM]	i	i	nt
SMILES	IkB signaling	Peg3 imprint	FLuc inh	p53ts 39C tox	p53ts 32C kill	IMPase cell inh
N#Cc1c(/N=C/N2CCOCC2)sc2c1CCCCC2	i	i	12.6µM	i	i	i
C=CCNc1nc(-c2cc3ccccc3o2)cs1	nt	nt	nt	?	14µM	i
COc1ccc(OCC(=O)Nc2ccc(C)cc2)cc1	i	i	i	i	i	i
NCc1ccc(-c2nc3ccccc3o2)cc1	i	i	i	?	?	i
Cn1nnnc1SCc1ccc(C(=O)Nc2nccs2)cc1	i	i	1µM	5µM	?	i
Oc1cccc2ccc(SSc3ccc4cccc(O)c4n3)nc12	i[11.4 µM]	i[10.9 µM]	i[11.4 µM]	i[9.22 µM]	i[9.22 µM]	nt
Cc1nc(N2CCOCC2)c2c(C(=O)N3CCN(c4cc(Cl)ccc4C)CC3)c(C)oc2n1	?	i[10.9 µM]	nt	i	i	nt
COc1ccc(S(=O)(=O)n2nc(-c3ccco3)nc2NCc2ccc(OC)c(OC)c2)cc1	i	i[10.9 µM]	nt	i	i	nt
OCCN1CCN(CCC=C2c3ccccc3Sc3ccc(Cl)cc32)CC1	i	i	i	i	i	i
Cc1ccc2nc(-c3cc(NC(=O)COc4ccc(C)c(C)c4)ccc3Cl)oc2c1	i	i[10.9 µM]	nt	13µM	?	nt
COc1cccc(-c2cc(C(=O)N3CCN(c4ncccn4)CC3)c3ccccc3n2)c1	?	i	6.3µM	?	13µM	i
Cc1cc(C(=O)CN2C(=O)NC3(CCCc4ccccc43)C2=O)c(C)n1Cc1cccs1 (stereo unspecified)	i	i	12.6µM	i	i	i
CCc1ccc2oc(-c3cc(N=Cc4cccc(OC)c4O)ccc3O)nc2c1	?	i	1.3µM	10µM	10µM	i
CCn1cnc2cc(NCc3nc4ccccc4n3Cc3ccccc3)ccc21	nt	nt	nt	i	i	i
CCOC(=O)CC(NS(=O)(=O)c1ccc2[nH]c3c(c2c1)CCCC3)c1ccccc1Cl (stereo unspecified)	i	i[10.9 µM]	nt	13µM	i	nt
Cc1ccc(NC(=O)CSc2c3c(nc4ccccc24)CCCC3)cc1F	?	i[10.9 µM]	nt	15.8µM	?	nt
Cc1cccc(NC(=O)c2cc(-c3ccc4c(c3)OCCO4)on2)c1	?	i[10.9 µM]	nt	1µM	1µM	nt
COC(=O)c1ccccc1NS(=O)(=O)c1cc2c(cc1C)N(C)CCO2	?	i[10.9 µM]	nt	i	i	nt
Cc1ccc2ccc3cc(C(=O)Nc4ccc(C)c(F)c4)nc3c2[nH]1	?	i[10.9 µM]	nt	i	i	nt
COc1ccc2c(c1)Cc1sc(NC(=O)c3ccco3)nc1-2	nt	nt	nt	nt	nt	i
CCN1CCCC1CNC(=O)c1ccc(-n2c(=O)c(=O)[nH]c3ccccc32)cc1 (stereo unspecified)	nt	nt	nt	i	i	nt
CCc1ccc(NC(=O)c2cc3ccccn3n2)cc1	i	i[10.9 µM]	nt	3.2µM	6.3µM	nt
CC(=O)Oc1ccc(/C=C\C(=O)C[C@@H]2O[C@@H](Oc3cc(OC(C)=O)c4c(c3)O[C@@H](c3ccc(OC(C)=O)cc3)CC4=O)[C@H](OC(C)=O)[C@H](OC(C)=O)[C@@H]2OC(C)=O)cc1	i[11.4 µM]	nt	i[11.4 µM]	nt	nt	nt
Cc1cc(C(=O)Nc2ccccn2)cs1	i	i	13µM	?	?	i
CC(C)(C)CNCCO	i[11.4 µM]	i[10.9 µM]	i[11.4 µM]	i[9.22 µM]	i[9.22 µM]	nt
CCOC(=O)c1ccccc1NC(=O)CSc1cn(CC(=O)N2CCCCCC2)c2ccccc12	?	i[10.9 µM]	nt	i	i	nt
